The values that follow come from PubChem BioAssay (NCATS).

Inconclusive results are not listed. Activity calls are given as the source filed them. Calls come from the whole dose curve; as a rule, active = well fitted activation curve with a large enough effect; inconclusive = small, poorly fitted or top-dose-only effect; inactive = flat fitted curve, though single readings scatter.
Potency is the fitted concentration of half-maximal effect.

Sequence of Cellular tumor antigen p53 (Homo sapiens) (P04637 whole entry, looked up): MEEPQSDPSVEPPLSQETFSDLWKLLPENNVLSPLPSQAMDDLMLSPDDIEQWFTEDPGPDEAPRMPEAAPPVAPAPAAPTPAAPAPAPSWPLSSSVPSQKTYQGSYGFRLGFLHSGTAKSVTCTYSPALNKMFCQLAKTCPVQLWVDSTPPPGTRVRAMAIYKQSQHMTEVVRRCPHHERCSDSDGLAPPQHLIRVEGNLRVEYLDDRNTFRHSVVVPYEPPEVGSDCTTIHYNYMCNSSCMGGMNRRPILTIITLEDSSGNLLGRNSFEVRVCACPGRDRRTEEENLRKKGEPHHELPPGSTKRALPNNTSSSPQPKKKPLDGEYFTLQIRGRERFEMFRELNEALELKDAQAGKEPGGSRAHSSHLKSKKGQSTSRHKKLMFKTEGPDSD

This test concerns the target Cellular tumor antigen p53 (Homo sapiens) (UniProt P04637). Put plainly: Primary qHTS for small molecule compounds that upregulate eGFP-tagged delta133p53alpha (in C-terminal) cells. (AID 2060324).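 For GFP increase (activation): 0% = DMSO wells and 100% = 57.5 µM 5-azacytidine.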 The note with it: NCI-H358 delta133p53alpha-eGFP (C-terminal tag), GFP fluorescence imaging, 24 h; series mostly up to 57.5 µM; GFP increase (activation): at the top concentration. The source says: Assay Development and Screening Technology
National Center for Advancing Translational Sciences (NCATS),
National Institute of Health (NIH), Rockville, Maryland
Cellular senescence (CS) is one of the hallmarks of aging and age-related diseases. Senescent cells are characterized by an irreversible growth arrest, an increase in senescence-associated beta-galactosidase (SA-beta-gal) activity and p16INK4a expression, an activation of the DNA damage response pathways, and the emergence of a senescence-associated secretory phenotype (SASP).
Delta133p53alpha, a human/primate-specific p53 protein isoform, delays or inhibits the induction of CS and SASP in various types of human cells, including progeria-derived fibroblasts, primary normal astrocytes, and CD8+ T lymphocytes. Induction of delta133p53alpha with small molecule compounds may provide therapeutic opportunities for inhibition of senescence/SASP-associated pathologies in progeria syndromes, astrocyte-mediated neuroprotection in neurodegenerative diseases, and possibly prevention and treatment of a wider range of senescence- and aging-associated diseases.
Here we report the development and validation of a cell-based quantitative high throughput screening (qHTS) assay in 1,536-well format. This qHTS assay uses the NCI-H358 cell line with doxycycline-inducible expression of enhanced green fluorescent protein (eGFP)-tagged delta133p53alpha, which allows efficient and highly quantitative measurement of the protein levels.
PROTOCOL TABLE (as described by Inglese J, Shamu CE and Guy RK. 2007)
SEQUENCE No. (e.g., 1, 2, 3, etc.); […] (e.g., Cells, Incubation, Reagent, etc.); VALUE; DESCRIPTION.
1; Cells; 4uL; 800 doxycycline treated cells / well in doxycycline-free media, 1536-well black, clear-bottom low base Aurora microplates.
2; Compounds; 23 nL; Kalypsis pin tool (Wako) equipped with 1536-well pin heads, 5-azacytidine positive control.
3; Incubation; 24 hr; 37C, 5% CO2; 95% relative humidity.
4; Aspiration; 1x; BioTek EL406 washer dispenser (Agilent).
5; Fixing; 3.5% paraformaldehyde, BioTek EL406 washer dispenser (Agilent).
6; Washing; 1x PBS; BioTek EL406 washer dispenser (Agilent).
7; Nuclei staining; 1:1000 dilution of Hoechst 33342 (Thermofisher), BioTek EL406 washer dispenser (Agilent).
8; Incubation; 20 min; in the dark at room temperature.
9; Washing; 2x, 1x PBS (ThermoFisher), BioTek EL406 washer dispenser (Agilent).
10; Reagent; 10 uL; 1x PBS per well, sealed with clear adhesive tape.
11; Detection; Fluorescence, Acumen eX3 laser scanning cytometer (STP Labtech), GFP filters […].
NOTES (numbers refer to sequence numbers above).
1. NCI-H358 cells expressing eGFP-tagged delta133p53alpha were grown in T75 culture flasks and treated with doxycycline for 24h, at 10 ng/ml for eGFP-D133p53a cells (N-terminal cell) and 100 ng/ml for D133p53a-eGFP cells (C-terminal cells). Cells were trypsinized, counted using a Counted 3 Automated Cell Counter (Thermo Fisher), and diluted to a concentration of 200,000 cells/ml. A Multidrop Combi Reagent Dispenser (ThermoFisher) was used to dispense 800 cells/well in […] of doxycycline-free media, into 1536-well black/clear bottom low base plates (AuroraMicroplates).
2. After plating cells, 23 nl of compound library, DMSO vehicle control or positive control (5-azacytidine) were transferred by Pin Tool (Wako). The plate map layout was the same for each plate: (column 1) non-doxycycline treated cells + DMSO vehicle control; (column 2) doxycycline treated cells + DMSO vehicle control baseline; (column 3) doxycycline treated cells + positive control 57.5 uM final concentration 5-azacytidine; (column 4) doxycycline treated cells + serial dilution of 5-azacytidine, 16-point 1:2 titration spanning 1.8 nM to […] final concentration; (columns 5-48) doxycycline treated cells + titration of library compounds.
3. Cells were incubated at 37 °C, 5 % CO2, 95% RH with breathable metal lid for 24h.
4-10. […] […]
Consider `CN1CC[C@@]2(C)c3cc(OC(=O)Nc4ccccc4)ccc3N(C)[C@@H]12`, for which the “GFP increase (activation)” value was -2.32% (inactive).
Regarding `CC1=NN=C(c2ccc(N)cc2)c2cc3c(cc2C1)OCO3`, the Potency was 21.3 µM (active).
Take `NC(CCP(=O)(O)O)C(=O)O` (stereo not given): the “GFP increase (activation)” value was 1.98% (inactive).
On the same count and under the same terms, in the case of `CC(C)c1cccc(C(C)C)c1O` it was -8.31% (inactive).
For `CCCN1CCC[C@@H]2Cc3nc(N)ncc3C[C@H]21`, the “GFP increase (activation)” value is -1.15% (inactive).
Turning to `C=CCN1CC[C@]23CCCCC2[C@H]1Cc1ccc(O)cc13` (stereo not given in full), the “GFP increase (activation)” value is 0.0659% (inactive).
Same read-out and setting: in the case of `C[C@H](N)CN1CCc2ccc(Br)cc21` it was 6.21% (inactive).
For the compound `NC1CCc2cc(O)c(O)cc2C1` (stereo not given), the “GFP increase (activation)” value is 15.4% (inactive).
For the compound `CC(N)Cc1c[nH]c2ccc(O)cc12` (stereo not given), the “GFP increase (activation)” value is -1.06% (inactive).
Regarding `CC(C)Oc1cccnc1N(C)C1CCN(Cc2ccccc2)CC1`, the “GFP increase (activation)” value was 4.4% (inactive).
With `O=C1NCN(c2ccccc2)C12CCN(CC1COc3ccccc3O1)CC2` (stereo not given), the “GFP increase (activation)” value was 1.8% (inactive).
Turning to `O=C1/C(=C/c2ccccc2)C[C@@]2(O)[C@H]3Cc4ccc(O)c5c4[C@@]2(CCN3CC2CC2)[C@H]1O5`, the Potency is 21.3 µM (active).
The same measure, in the same setting: the same measure for `CCn1cnc2c(Nc3cccc(Cl)c3)nc(N[C@@H]3CCCC[C@@H]3N)nc21`: 5.36 µM (active).
Regarding `N#CCCN`, the “GFP increase (activation)” value is -1.69% (inactive).
As for `Oc1ccc2c3c1O[C@H]1c4oc5ccccc5c4C[C@@]4(O)C(C2)N(CC2CC2)CCC314` (stereo not given in full), the “GFP increase (activation)” value is 15% (inactive).
On the same count and under the same terms, the same measure for `C[C@@H](N)Cc1cnc[nH]1`: -6.43% (inactive); for `O=C(Cc1ccc(Cl)c(Cl)c1)N1CCCCC1CN1CCCC1` (stereo not given): 5.31% (inactive).
In the case of `CP(=O)(O)C1=CCNCC1`, the “GFP increase (activation)” value is 0.702% (inactive).
For the compound `CS(=N)(=O)CC[C@H](N)C(=O)O` (stereo not given in full), the “GFP increase (activation)” value was -10.3% (inactive).
Take `CC(C)NP(=O)(NC(C)C)OP(=O)(NC(C)C)NC(C)C`: the “GFP increase (activation)” value is -6.59% (inactive).
In the case of `NC(=O)c1cc(N2CC2)c([N+](=O)[O-])cc1[N+](=O)[O-]`, the “GFP increase (activation)” value was -7.95% (inactive).
For `C[C@H]1C2Cc3ccc(O)cc3[C@@]1(C)CCN2CC1CC1`, the “GFP increase (activation)” value was 2.73% (inactive).
For `CC(N)[C@H](O)c1ccc(O)c(O)c1` (stereo not given in full), the “GFP increase (activation)” value is 0.156% (inactive).
As to `CC(N)c1cccc(Cl)c1Cl` (stereo not given), the “GFP increase (activation)” value was 0.375% (inactive).
For `NCCCP(=O)(O)O`, the “GFP increase (activation)” value is -1.88% (inactive).
On to `C[C@]12Cc3cn4c(nc3C=C1CCC1C2CC[C@@]2(C)[C@H]1CC[C@@]2(O)C#N)nc1ccccc14` (stereo not given in full), for which the Potency was 30.1 µM (active).
For `O=c1[nH]oc2c1CCNC2`, the “GFP increase (activation)” value was -4.89% (inactive).
As for `CC(N)Cc1c[nH]c2ccc(OCc3cccs3)cc12` (stereo not given), the “GFP increase (activation)” value was 6.49% (inactive).
Turning to `CCCC[N+]1(C)C2CC(OC(=O)[C@H](CO)c3ccccc3)CC1C1OC12` (stereo not given in full), the “GFP increase (activation)” value was -0.387% (inactive).
Regarding `O=C(O)CC[N+](=O)[O-]`, the “GFP increase (activation)” value is -1.52% (inactive).
As for `Cc1c2ccncc2c(C)c2c1[nH]c1ccccc12`, the Potency is 30.1 µM (active).
On to `NCCc1ccc(O)cc1`, for which the “GFP increase (activation)” value is 0.0491% (inactive).
`CC(C)=CCOc1c2occc2cc2ccc(=O)oc12`: the “GFP increase (activation)” value is -14.5% (inactive).
For the compound `c1ccc(CCCN2CCN(CCOC(c3ccccc3)c3ccccc3)CC2)cc1`, the “GFP increase (activation)” value is 2.37% (inactive).
Take `N#CC(C#N)=Cc1ccc(O)c(O)c1`: the “GFP increase (activation)” value was -13.6% (inactive).
Same read-out and setting: in the case of `CCCCCCCCCCCCCC(=O)O[C@@H]1[C@@H](C)[C@@]2(O)[C@@H](C=C(CO)C[C@@]3(O)C(=O)C(C)=C[C@@H]23)C2C(C)(C)[C@@]21OC(C)=O` (stereo not given in full) it was 19% (inactive); in that of `Cn1c(CCCC(=O)O)nc2cc(N(CCCl)CCCl)ccc21`, 1.47% (inactive).
On to `CCCN1CCC[C@@H]2Cc3[nH]ncc3C[C@H]21`, for which the Potency result is “inactive”.
In the case of `NCc1cc(=O)[nH]o1`, the “GFP increase (activation)” value was -3.46% (inactive).
For `CCCN(CCC)C1CCc2ccc(O)cc2C1` (stereo not given), the “GFP increase (activation)” value was 1.52% (inactive).
